High-throughput results from PubChem.
Shiga toxin inh: blocks Shiga toxin action in Vero cells; hit rate 9.2% among 290,000; inhibition, % at 38.7 µM; AID 2315; Vero cells, Shiga toxin protein synthesis inhibition reporter; in the data active = inhibition mostly above about 28%, no sharp cut-off; inactive = mostly below about 43%; note: 0% is about no effect
HCMV inh: inhibitors of human cytomegalovirus. HFF cells, HCMV-luciferase reporter, 72 h; hits give low values. activity change, negative = inhibition, % at 57.5 µM. hit rate 4.5% among 410,000. AID 1259415; in the data active = activity change below about -60%; inconclusive = no clear call, values can overlap the other calls; inactive = above about -39%; note: % is set by controls: 0 for no effect and ±100 for the full control effect
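Luciferase read-out from HCMV-luciferase-infected HFFs (MOI 1 PFU/cell) 72 h post infection at 37C; compounds added after 16 h cell attachment; activity normalized between buffer-only basal and Salinomycin (10uM) inhibitor controls.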
Pf growth 48h: inhibits P. falciparum growth in the first generation, 48 h; P. falciparum luciferase growth in erythrocytes, 48 h; hit rate 5.9% among 310,000; AID 504832; Potency, µM (doses to about 28.7 µM), inactives show at the top dose activity change, negative = inhibition, usual class: inhibitors; note: potency is the fitted concentration of half-maximal effect; % is set by controls: 0 for no effect and ±100 for the full control effect
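First compound was added to culture medium, then infected red cells at 0.1% parasitemia and 2% hematocrit (final). After incubation at 37 C under 5% CO2, luciferase detection reagent was dispensed and light output recorded.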
Pf growth 96h: inhibits malaria parasite growth, 96 h; P. falciparum luciferase reporter growth, 96 h; Potency, µM (doses to about 28.7 µM), for the others: at the highest dose activity change, negative = inhibition, usual class: inhibitors; hit rate 6.9% among 320,000; AID 504834; note: potency is the fitted concentration of half-maximal effect; % is set by controls: 0 for no effect and ±100 for the full control effect
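Cell-based qHTS: luciferase-tagged P. falciparum in erythrocytes (2% hematocrit, 0.05% parasitemia final) incubated with compounds for 96 hours, 37 C, 5% CO2; luciferase detection reagent then added and luminescence measured.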
CHX counter: counter-screen for Shiga toxin inhibitors: cycloheximide protein synthesis inhibition | hit rate 12% among 300,000 | cell reporter, cycloheximide protein synthesis inhibition counterscreen | max response, % | AID 2314; in the data active = max response mostly above about 13%, no sharp cut-off; inactive = mostly below about 14%; note: read at 38.3 µM for the half of the compounds with a filed dose; 0% is about no effect
Numbers without * were called inactive; ? = inconclusive; . = no result shown; + = active, no number. Shown are actives, neighbours in structure and some others; about 20% of the full set was active somewhere. Unless noted, calls come from the whole dose curve; as a rule, active = well fitted inhibition curve with a large enough effect; inconclusive = small, poorly fitted or top-dose-only effect, or another doubt; inactive = no such curve, though single readings can be large or run the other way.

SMILES	Shiga toxin inh	HCMV inh	Pf growth 48h	Pf growth 96h	CHX counter
Cc1nc2cccnc2n1C1CCN(S(=O)(=O)N(C)C)CC1	.	-8	.	.	.
C=CCN1C(=O)C(CCCC)NC1=S (stereo not given)	-7	-12	8%	31%	-3
CCOC(=O)c1cnc(-n2nc(C)cc2C)nc1NNc1nc(-c2ccccc2)cc(-c2ccccc2)n1	-11	.	1.5µM*	?	-1
O=C(COc1ccc2c3c(c(=O)oc2c1)CCC3)N1CCCC1	-3	22	15%	?	-2
Cc1nnc(NC(=O)CCn2cnc3ccccc3c2=O)s1	2	33	7%	2%	-4
O=C(OCC(=O)N1CCN(C(=O)c2ccco2)CC1)c1cc(-c2cccc(Br)c2)nc2ccccc12	13	16	7%	.	5
O=C(NC(=S)NC1CCSC1=O)c1ccc([N+](=O)[O-])cc1 (stereo not given)	-13	-22	25%	10µM*	12
CC(=O)Oc1ccc(C(=O)Nc2cccc(-c3nnc(-c4ccco4)o3)c2)cc1	-11	-39	?	?	13
Nc1ccc2nn(-c3cc([N+](=O)[O-])ccc3O)nc2c1	-3	0	9%	-19%	7
COC(=O)c1c(NC(=O)C2C3CCC(O3)C2C(=O)O)sc2c1CCCCCC2 (stereo not given)	12	-27	?	?	0
CC(=O)Nc1ccc(C(=O)NCC(c2ccco2)N(C)C)cc1 (stereo not given)	.	-1	.	.	.
CC(=O)OC[C@H]1O[C@H](C/C=N/OC[C@@H](O)[C@H]2O[C@@H]3OC(C)(C)O[C@@H]3[C@H]2O)C=C[C@@H]1OC(C)=O	-10	.	16%	-7%	-3
COc1ccc(Cl)cc1NC(=O)c1cc(C)no1	-1	56	28%	29%	8
CCc1cc2c(=O)n(-c3ccc(Br)cc3)cnc2s1	73	17	143%	.	16*
COC(=O)CCC(=O)c1oc2ccc(OC)cc2c1N	63	-20	.	1%	40*
S=c1[nH]c(-c2ccccc2)cn1/N=C/c1cccc2ccccc12	33	16	?	?	16
Cc1c(C)c2c(OCC(=O)N3CCC[C@H]3C(=O)O)cc3c(c2oc1=O)CCC(C)(C)O3	8	-7	?	13µM*	-1
COc1ccccc1N1CCN(C(c2cc3cc(C)ccc3[nH]c2=O)c2nnnn2C2CCCC2)CC1 (stereo not given)	-6	-4	?	12%	-8
Cc1cccc(NC(=O)c2cnn(C)c2)c1C	-4	0	10%	-16%	-3
CCC(CC)C(=O)c1c[nH]c(C(=O)NCCCN2CCOCC2)c1	-11	-16	7%	67%	-2
CCN(CC)C(=O)c1cccc(NC(=O)c2ccc3c(=O)n4c(nc3c2)CCC4)c1	.	-21	?	0%	.
O=C(COC(=O)c1ccccc1Br)NC1CCCC1	59*	-22	52%	32%	39*
Cc1ccc(-c2nnc(Nc3ccc(Cl)c(Cl)c3)c3ccccc23)cc1S(=O)(=O)N(C)C	.	-13	.	.	.
CCCCN(C(=O)c1ccc(S(=O)(=O)N(C)c2ccccc2)cc1)c1c(N)n(CCC)c(=O)[nH]c1=O	.	-9	.	.	.
COc1ccc(N2CCN(S(=O)(=O)CCNC(=O)c3c(F)cccc3Cl)CC2)cc1	.	10	.	.	.
SMILES	Shiga toxin inh	HCMV inh	Pf growth 48h	Pf growth 96h	CHX counter
N#C/C(=N\Nc1ccccc1)C(=N)N1CCCCC1	61*	218	.	158%	28*
COc1ccc(CCNC(=O)c2ccc(OCc3c(C)noc3C)cc2)cc1OC	.	-5	9.3µM*	?	.
O=C(CSc1ccccn1)Nc1ccc(Cl)cn1	44	?	-30%	-1%	23*
Fc1ccc(CN(Cc2ccccc2)C(c2cccs2)c2nnnn2C2CCCCC2)cc1 (stereo not given)	-14	-77*	?	.	-6
Cc1cccc(/C=C2/SC(=O)N(Cc3ccccc3)C2=O)n1	13	-7	.	2.6µM*	1
COc1cc(Cl)c(C)cc1NC(=O)c1ccc2c(SCC(=O)O)c3c(nc2c1)CCCC3	18	8	?	32%	-3
CCOc1ccccc1NS(=O)(=O)c1ccc(-c2cnc(C3CC3)o2)cc1	-7	+	0%	17%	7
Cc1ncc(CO)c(/C=N/NC(=O)c2ccc(Br)cc2)c1O	-6	.	?	?	1
COc1cccc(/C=N/NC(=O)c2ccccc2N(Cc2ccccc2)S(=O)(=O)c2ccccc2)c1OC	32	-38	?	12µM*	1
COc1ccc(C(CNC(=O)c2ccc(-c3ccccc3Cl)o2)N2CCCC2)cc1 (stereo not given)	.	-18	.	.	.
COc1ccc(Cn2c(SCc3ccc(C)cc3)nc3cc(OC)c(OC)cc3c2=N)cc1Cl	-3	-99*	1.7µM*	2.3µM*	-2
CC(C)Oc1ccccc1/C=N/NC(=O)c1ccc(F)cc1	20*	14	16%	-7%	27*
COC(=O)c1cc2oc(C)cc2n1Cc1cc(C)ccc1C	.	-6	.	.	.
Cc1ccccc1CNC(=O)C(=O)NCCC1CCCCN1S(=O)(=O)c1ccccc1 (stereo not given)	.	-33	13µM*	?	.
COCC(=O)n1nc(-c2ccccc2)nc1NCc1ccc(N(C)C)cc1	65*	-19	49%	?	38*
COC(=O)c1ccc(OC)c(CN2CCCN(Cc3cc(C)ccc3C)S2(=O)=O)c1	-4	?	15µM*	13%	-3
COc1ccc(S(=O)(=O)N[C@H]2CC[C@H](CCNC(=O)c3ccccc3F)O[C@@H]2CO)cc1	.	19	.	.	.
COc1ccc2c(n1)Sc1nc3ccccc3nc1N2	75*	-28	181%	157%	56*
Oc1ccc(C[C@H]2CNCCN2CCc2cccc3ccccc23)cc1	.	-1	5.2µM*	4.7µM*	.
CCN(CC)S(=O)(=O)c1ccc(N2CCCC2)c(NC(=O)C2=NN(c3ccccc3)C(=O)CC2)c1	.	?	10µM*	15µM*	.
CN(C)c1ccc(CNC(=O)C2CCN(Cc3cc4ccccc4n3Cc3ccccc3)CC2)cc1	.	9	.	.	.
COc1ccc(CCNc2ncnc3c2cnn3-c2cc(Cl)ccc2C)cc1	.	-61*	.	.	.
Cn1c(-c2cccc(C(F)(F)F)c2)cc2cnc(Nc3cccc(Oc4ccccc4)c3)cc21	.	-11	.	.	.
